Laboratory results taken from PMC7862700, “An all-to-all approach to the identification of sequence-specific readers for epigenetic DNA modifications on cytosine”.

Legend:
Assay in all cases: DAPPL (digital affinity profiling via proximity ligation, sequencing); 10 mM Tris-HCl pH 7.5, 50 mM NaCl, 1 mM DTT, 4% glycerol, room temperature, 30 min; GST-TFs on glutathione beads, 16-mer random dsDNA library, 0.1% formaldehyde crosslink after washing; high values mean tight binding
[1] = target: T1, FLI1 (Homo sapiens, UniProt Q01543 1-452); conditions: protein: recombinant; tags: N-terminal GST; dsDNA, one strand shown
T1 sequence: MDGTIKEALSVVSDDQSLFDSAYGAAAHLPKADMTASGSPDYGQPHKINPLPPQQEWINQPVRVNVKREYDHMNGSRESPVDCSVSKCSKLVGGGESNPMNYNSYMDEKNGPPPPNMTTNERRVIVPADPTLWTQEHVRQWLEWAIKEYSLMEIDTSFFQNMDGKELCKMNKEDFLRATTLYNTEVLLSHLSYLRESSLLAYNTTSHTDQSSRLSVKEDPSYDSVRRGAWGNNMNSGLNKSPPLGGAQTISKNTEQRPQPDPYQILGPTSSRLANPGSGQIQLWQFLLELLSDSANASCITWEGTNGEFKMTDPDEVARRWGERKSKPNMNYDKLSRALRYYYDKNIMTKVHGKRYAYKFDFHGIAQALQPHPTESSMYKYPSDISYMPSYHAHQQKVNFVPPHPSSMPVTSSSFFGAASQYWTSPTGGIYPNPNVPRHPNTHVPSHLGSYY
Summary of the method: (§1)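 Binding signal is given per hexamer as its read frequency for a factor divided by its frequency in the tag-only sample. GST-fused human transcription factors were expressed in yeast, captured on glutathione beads, barcoded with DNA and pooled with that sample, then incubated with 200 nmole of a 16-mer random double-stranded DNA library in Tris/NaCl/DTT/glycerol buffer for 30 min at room temperature. The pools were then washed, crosslinked, proximity-ligated, amplified by PCR and sequenced on an Illumina NextSeq500.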

[2] = target: T2, ELK1 (Homo sapiens, UniProt P19419 1-428); conditions: protein: recombinant; tags: N-terminal GST; dsDNA, one strand shown
T2 sequence: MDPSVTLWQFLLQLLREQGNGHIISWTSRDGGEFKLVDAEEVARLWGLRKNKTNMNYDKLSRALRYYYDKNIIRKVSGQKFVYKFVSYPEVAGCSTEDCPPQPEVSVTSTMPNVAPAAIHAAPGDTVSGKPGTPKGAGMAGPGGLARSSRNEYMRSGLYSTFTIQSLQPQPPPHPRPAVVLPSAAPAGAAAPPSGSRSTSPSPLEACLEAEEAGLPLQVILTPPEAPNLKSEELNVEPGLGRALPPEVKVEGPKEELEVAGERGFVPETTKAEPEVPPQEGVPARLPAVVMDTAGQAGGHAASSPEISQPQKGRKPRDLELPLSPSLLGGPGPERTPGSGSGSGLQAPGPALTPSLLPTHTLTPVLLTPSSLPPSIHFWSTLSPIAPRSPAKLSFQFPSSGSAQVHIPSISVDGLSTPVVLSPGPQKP
Summary of the method: as §1

[3] = target: T3, GABPA (Homo sapiens, UniProt Q06546 1-454); conditions: protein: recombinant; tags: N-terminal GST; dsDNA, one strand shown
T3 sequence: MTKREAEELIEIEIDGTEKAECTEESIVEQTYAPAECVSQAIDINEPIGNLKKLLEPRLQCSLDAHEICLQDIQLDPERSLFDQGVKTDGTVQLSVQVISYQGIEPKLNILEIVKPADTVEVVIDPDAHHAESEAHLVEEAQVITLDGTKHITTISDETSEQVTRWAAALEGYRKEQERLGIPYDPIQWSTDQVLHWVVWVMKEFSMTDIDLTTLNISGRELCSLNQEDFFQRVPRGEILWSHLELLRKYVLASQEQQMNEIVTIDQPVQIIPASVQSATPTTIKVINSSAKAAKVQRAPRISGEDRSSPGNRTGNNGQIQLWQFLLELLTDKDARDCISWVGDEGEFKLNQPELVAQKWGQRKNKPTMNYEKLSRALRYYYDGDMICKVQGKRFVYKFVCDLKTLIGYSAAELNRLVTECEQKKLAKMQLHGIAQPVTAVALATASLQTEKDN
Summary of the method: as §1

[4] = target: T4, ERG (Homo sapiens, UniProt P11308 1-479); conditions: protein: recombinant; tags: N-terminal GST; dsDNA, one strand shown
T4 sequence: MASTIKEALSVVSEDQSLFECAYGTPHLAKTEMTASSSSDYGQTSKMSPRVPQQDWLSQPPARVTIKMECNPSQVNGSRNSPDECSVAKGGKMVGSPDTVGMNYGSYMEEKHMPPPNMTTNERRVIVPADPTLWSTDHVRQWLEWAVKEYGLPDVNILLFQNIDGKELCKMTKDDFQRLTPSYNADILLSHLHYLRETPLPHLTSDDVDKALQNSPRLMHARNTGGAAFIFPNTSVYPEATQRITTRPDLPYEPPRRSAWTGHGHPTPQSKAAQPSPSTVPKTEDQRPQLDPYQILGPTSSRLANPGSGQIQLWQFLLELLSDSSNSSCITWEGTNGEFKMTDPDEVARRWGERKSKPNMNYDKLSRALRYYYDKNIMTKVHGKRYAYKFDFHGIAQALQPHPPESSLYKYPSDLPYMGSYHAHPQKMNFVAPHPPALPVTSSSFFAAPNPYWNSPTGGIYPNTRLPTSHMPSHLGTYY
Summary of the method: as §1

[5] = target: ELF1 (Homo sapiens, UniProt P32519 1-619); conditions: protein: recombinant; tags: N-terminal GST; dsDNA, one strand shown
Summary of the method: as §1

[6] = target: T5, EHF (Homo sapiens, UniProt Q9NZC4 1-300); conditions: protein: recombinant; tags: N-terminal GST; dsDNA, one strand shown
T5 sequence: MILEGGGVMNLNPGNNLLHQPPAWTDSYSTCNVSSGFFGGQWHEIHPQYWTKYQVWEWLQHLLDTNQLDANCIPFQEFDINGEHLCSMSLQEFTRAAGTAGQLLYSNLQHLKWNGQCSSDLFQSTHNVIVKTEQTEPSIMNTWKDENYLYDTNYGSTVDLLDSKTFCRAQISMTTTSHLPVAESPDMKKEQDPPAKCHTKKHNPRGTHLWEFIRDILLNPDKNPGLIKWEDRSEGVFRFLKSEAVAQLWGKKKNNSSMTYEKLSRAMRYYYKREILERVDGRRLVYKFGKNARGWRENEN
Summary of the method: as §1

[7] = target: SPI1 (Homo sapiens, UniProt P17947 1-270); conditions: protein: recombinant; tags: N-terminal GST; dsDNA, one strand shown
Summary of the method: as §1

[8] = target: SPIB (Homo sapiens, UniProt Q01892 1-262); conditions: protein: recombinant; tags: N-terminal GST; dsDNA, one strand shown
Summary of the method: as §1

[9] = target: T6, ELK3 (Homo sapiens, UniProt P41970 1-407); conditions: protein: recombinant; tags: N-terminal GST; dsDNA, one strand shown
T6 sequence: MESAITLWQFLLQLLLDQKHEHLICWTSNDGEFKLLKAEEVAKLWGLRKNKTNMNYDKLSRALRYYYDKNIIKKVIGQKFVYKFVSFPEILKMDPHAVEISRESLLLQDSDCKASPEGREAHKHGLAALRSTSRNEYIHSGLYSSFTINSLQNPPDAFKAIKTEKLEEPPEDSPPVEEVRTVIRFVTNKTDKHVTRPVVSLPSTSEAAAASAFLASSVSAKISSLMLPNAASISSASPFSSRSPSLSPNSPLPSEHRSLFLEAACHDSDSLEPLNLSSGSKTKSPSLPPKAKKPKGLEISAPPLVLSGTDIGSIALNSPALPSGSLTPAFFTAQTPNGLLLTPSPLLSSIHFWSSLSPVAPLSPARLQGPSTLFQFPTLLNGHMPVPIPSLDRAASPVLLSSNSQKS
Summary of the method: as §1

[10] = target: T7, FEV (Homo sapiens, UniProt Q99581 1-238); conditions: protein: recombinant; tags: N-terminal GST; dsDNA, one strand shown
T7 sequence: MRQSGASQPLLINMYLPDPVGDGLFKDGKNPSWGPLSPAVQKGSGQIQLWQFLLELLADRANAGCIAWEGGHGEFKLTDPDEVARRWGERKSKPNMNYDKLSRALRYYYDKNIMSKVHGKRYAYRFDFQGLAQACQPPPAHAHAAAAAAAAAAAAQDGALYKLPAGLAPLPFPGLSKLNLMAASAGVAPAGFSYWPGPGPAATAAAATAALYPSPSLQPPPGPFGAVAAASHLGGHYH
Summary of the method: as §1

[11] = target: ETV5 (Homo sapiens, UniProt P41161 1-510); conditions: protein: recombinant; tags: N-terminal GST; dsDNA, one strand shown
Summary of the method: as §1

[12] = target: HSF1 (Homo sapiens, UniProt Q00613 1-529); conditions: protein: recombinant; tags: N-terminal GST; chain copies: 3; dsDNA, one strand shown
Summary of the method: as §1

[13] = target: T8, SPIC (Homo sapiens, UniProt Q8N5J4 1-248); conditions: protein: recombinant; tags: N-terminal GST; dsDNA, one strand shown
T8 sequence: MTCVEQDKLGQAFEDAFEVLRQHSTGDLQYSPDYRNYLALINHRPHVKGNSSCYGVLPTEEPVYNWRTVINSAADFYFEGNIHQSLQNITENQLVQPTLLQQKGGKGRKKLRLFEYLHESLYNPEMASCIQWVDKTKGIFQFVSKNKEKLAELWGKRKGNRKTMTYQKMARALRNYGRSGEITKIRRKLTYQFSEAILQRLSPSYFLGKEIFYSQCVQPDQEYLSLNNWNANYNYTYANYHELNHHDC
Summary of the method: as §1

[14] = target: ELF4 (Homo sapiens, UniProt Q99607 1-663); conditions: protein: recombinant; tags: N-terminal GST; dsDNA, one strand shown
Summary of the method: as §1

[15] = target: T9, ELK4 (Homo sapiens, UniProt P28324-2 1-405); conditions: protein: recombinant; tags: N-terminal GST; dsDNA, one strand shown
T9 sequence: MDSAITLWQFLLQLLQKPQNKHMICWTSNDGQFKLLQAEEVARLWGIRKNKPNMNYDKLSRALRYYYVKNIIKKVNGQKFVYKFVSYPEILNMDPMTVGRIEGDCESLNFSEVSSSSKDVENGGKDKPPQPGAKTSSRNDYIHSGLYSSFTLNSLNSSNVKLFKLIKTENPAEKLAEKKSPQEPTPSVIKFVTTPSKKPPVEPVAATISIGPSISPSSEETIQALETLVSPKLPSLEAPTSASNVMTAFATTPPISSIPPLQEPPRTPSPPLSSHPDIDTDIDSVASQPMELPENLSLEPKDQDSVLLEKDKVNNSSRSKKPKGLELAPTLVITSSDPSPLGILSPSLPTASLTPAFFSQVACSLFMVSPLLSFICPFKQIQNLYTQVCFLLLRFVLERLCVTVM
Summary of the method: as §1

[16] = target: T10, ETV2 (Homo sapiens, UniProt O00321 1-342); conditions: protein: recombinant; tags: N-terminal GST; dsDNA, one strand shown
T10 sequence: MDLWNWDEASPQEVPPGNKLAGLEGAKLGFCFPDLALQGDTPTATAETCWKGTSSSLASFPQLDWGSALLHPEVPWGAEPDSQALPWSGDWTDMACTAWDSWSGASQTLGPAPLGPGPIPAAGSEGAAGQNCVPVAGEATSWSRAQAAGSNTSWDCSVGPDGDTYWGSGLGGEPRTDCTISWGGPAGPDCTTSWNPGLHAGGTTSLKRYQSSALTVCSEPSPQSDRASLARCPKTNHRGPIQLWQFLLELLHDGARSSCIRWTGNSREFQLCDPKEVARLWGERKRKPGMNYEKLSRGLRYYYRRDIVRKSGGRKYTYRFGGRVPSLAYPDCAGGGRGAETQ
Summary of the method: as §1

[17] = target: T11, ELF3 (Homo sapiens, UniProt P78545 1-371); conditions: protein: recombinant; tags: N-terminal GST; dsDNA, one strand shown
T11 sequence: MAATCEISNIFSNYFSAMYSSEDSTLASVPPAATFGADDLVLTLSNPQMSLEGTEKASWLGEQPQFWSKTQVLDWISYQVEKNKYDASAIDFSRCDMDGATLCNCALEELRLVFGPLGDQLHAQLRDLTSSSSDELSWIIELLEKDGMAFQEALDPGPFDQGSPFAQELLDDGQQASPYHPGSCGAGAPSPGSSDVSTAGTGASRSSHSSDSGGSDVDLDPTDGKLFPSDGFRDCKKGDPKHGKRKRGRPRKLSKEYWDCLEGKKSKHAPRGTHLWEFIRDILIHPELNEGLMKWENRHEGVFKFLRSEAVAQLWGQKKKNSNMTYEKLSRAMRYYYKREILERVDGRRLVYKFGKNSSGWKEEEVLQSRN
Summary of the method: as §1

[18] = target: CRX (Homo sapiens, UniProt O43186 1-299); conditions: protein: recombinant; tags: N-terminal GST; dsDNA, one strand shown
Summary of the method: as §1

[19] = target: ETV1 (Homo sapiens, UniProt P50549 1-477); conditions: protein: recombinant; tags: N-terminal GST; dsDNA, one strand shown
Summary of the method: as §1

Sequence of ETV5 (P41161 whole entry): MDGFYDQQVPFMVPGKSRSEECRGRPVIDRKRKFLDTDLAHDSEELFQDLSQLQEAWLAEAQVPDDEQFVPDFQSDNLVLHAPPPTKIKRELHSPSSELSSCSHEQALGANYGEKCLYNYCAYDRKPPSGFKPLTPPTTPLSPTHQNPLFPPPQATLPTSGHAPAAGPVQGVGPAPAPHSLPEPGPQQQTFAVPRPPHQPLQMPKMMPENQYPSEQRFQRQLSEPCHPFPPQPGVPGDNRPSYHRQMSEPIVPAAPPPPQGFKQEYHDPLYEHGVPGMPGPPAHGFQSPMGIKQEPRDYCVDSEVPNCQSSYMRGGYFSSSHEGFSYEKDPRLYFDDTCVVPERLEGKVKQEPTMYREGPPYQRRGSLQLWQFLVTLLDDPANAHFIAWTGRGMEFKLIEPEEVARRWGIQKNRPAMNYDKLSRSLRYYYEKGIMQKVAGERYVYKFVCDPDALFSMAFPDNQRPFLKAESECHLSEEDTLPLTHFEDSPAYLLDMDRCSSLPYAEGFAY
Sequence of HSF1 (Q00613 whole entry): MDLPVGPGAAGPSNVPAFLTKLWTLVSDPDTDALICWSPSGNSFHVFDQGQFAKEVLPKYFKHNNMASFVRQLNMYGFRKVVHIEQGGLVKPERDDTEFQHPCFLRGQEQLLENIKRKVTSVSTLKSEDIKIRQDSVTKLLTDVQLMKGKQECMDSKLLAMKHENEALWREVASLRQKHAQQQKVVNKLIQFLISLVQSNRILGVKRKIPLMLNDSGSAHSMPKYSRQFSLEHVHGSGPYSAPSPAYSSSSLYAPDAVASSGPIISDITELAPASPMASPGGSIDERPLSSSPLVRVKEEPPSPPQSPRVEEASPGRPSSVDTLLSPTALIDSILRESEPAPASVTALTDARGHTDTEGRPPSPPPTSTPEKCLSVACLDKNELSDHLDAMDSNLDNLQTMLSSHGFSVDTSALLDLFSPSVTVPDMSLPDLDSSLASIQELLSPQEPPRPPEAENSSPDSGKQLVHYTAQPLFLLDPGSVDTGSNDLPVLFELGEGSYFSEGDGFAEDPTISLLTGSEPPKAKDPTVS
Sequence of SPIB (Q01892 whole entry): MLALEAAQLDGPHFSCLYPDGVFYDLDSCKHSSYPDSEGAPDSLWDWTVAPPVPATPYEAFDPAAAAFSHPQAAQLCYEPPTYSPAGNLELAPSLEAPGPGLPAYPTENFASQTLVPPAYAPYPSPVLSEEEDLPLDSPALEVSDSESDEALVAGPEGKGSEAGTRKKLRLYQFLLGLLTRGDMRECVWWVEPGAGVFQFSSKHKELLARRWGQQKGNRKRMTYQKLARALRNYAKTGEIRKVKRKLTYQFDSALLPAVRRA
Sequence of ELF4 (Q99607 whole entry): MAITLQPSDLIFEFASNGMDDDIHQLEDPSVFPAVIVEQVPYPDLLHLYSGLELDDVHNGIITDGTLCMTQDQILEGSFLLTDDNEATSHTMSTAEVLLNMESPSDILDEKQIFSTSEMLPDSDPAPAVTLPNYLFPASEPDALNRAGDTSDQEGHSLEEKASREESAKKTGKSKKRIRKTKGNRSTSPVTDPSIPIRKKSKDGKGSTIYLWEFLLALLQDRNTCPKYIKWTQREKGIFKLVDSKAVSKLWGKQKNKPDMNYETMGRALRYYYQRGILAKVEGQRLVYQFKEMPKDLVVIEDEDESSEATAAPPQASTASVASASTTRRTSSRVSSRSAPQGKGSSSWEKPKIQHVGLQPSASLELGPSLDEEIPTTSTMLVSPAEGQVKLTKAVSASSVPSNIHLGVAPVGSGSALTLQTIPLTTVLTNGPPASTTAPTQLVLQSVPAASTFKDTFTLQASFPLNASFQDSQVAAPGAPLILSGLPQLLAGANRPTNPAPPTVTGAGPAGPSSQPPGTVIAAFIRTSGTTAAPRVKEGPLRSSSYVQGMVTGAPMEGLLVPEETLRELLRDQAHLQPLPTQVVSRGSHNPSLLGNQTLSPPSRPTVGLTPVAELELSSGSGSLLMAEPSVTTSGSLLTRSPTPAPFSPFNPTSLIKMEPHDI
Sequence of CRX (O43186 whole entry): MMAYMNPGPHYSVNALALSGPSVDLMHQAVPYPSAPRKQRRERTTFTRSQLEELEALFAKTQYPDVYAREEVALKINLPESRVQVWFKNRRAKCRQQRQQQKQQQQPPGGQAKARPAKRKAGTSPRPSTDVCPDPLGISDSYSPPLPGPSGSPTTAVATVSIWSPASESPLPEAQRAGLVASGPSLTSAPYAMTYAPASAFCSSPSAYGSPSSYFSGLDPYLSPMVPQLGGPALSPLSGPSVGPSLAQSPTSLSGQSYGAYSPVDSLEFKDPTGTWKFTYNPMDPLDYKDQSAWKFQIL
Sequence of ELF1 (P32519 whole entry): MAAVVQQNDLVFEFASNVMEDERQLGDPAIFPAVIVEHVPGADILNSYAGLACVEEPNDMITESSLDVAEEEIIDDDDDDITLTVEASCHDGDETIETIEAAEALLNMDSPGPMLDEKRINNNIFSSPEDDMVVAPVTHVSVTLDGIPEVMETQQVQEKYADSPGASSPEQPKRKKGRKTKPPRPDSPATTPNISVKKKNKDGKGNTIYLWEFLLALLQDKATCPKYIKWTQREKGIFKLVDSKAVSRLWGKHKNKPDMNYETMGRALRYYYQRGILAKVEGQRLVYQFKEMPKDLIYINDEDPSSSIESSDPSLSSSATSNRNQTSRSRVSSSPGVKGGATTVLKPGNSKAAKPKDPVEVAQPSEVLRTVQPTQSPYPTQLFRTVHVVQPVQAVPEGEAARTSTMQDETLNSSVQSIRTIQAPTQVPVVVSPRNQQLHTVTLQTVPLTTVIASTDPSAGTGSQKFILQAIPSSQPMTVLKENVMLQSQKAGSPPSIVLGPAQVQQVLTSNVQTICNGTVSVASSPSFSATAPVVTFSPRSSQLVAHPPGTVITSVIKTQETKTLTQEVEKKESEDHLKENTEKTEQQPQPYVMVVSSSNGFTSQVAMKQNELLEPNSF
Sequence of ETV1 (P50549 whole entry): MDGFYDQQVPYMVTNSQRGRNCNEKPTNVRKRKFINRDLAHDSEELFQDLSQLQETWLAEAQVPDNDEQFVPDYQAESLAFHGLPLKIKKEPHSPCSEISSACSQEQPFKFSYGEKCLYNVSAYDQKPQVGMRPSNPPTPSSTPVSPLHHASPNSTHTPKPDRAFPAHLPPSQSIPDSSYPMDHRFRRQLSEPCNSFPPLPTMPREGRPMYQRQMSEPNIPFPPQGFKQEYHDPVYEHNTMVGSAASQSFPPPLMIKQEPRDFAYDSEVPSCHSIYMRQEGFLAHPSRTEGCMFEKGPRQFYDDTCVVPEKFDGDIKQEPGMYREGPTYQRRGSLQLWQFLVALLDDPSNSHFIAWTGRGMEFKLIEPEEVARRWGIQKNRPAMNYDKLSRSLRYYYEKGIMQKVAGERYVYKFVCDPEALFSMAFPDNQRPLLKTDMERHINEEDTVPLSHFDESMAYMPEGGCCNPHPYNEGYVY

GCTAGC
binding signal [1]: 1.17 fold enrichment (6-mer frequency, TF over GST control) | binding signal [2]: 1.23 fold enrichment (6-mer frequency, TF over GST control) | binding signal [3]: 1.18 fold enrichment (6-mer frequency, TF over GST control) | binding signal [4]: 1.22 fold enrichment (6-mer frequency, TF over GST control) | binding signal [5]: 1.18 fold enrichment (6-mer frequency, TF over GST control) | binding signal [6]: 1.19 fold enrichment (6-mer frequency, TF over GST control) | binding signal [7]: 1.29 fold enrichment (6-mer frequency, TF over GST control) | binding signal [8]: 1.17 fold enrichment (6-mer frequency, TF over GST control) | binding signal [9]: 1.22 fold enrichment (6-mer frequency, TF over GST control) | binding signal [10]: 1.31 fold enrichment (6-mer frequency, TF over GST control) | binding signal [11]: 1.24 fold enrichment (6-mer frequency, TF over GST control) | binding signal [12]: 1.19 fold enrichment (6-mer frequency, TF over GST control) | binding signal [13]: 1.28 fold enrichment (6-mer frequency, TF over GST control) | binding signal [14]: 1.3 fold enrichment (6-mer frequency, TF over GST control) | binding signal [15]: 1.23 fold enrichment (6-mer frequency, TF over GST control) | binding signal [16]: 1.39 fold enrichment (6-mer frequency, TF over GST control) | binding signal [17]: 1.2 fold enrichment (6-mer frequency, TF over GST control) | binding signal [18]: 1.05 fold enrichment (6-mer frequency, TF over GST control) | binding signal [19]: 1.24 fold enrichment (6-mer frequency, TF over GST control)
